The values below come from PubChem BioAssay AID2796 (The Scripps Research Institute Molecular Screening Center, 2010).

Structures are written as SMILES. Hit rate of the full screen: of about 320,000 compounds, about 8,000 (2.5%) were called active. No stated cut-off is given here; in the data, active means activation above about 47%; inactive means the rest. Shown is part of a subset that was picked to be rich in actives.

Chain of Aryl hydrocarbon receptor (Homo sapiens) (P35869 whole entry, looked up): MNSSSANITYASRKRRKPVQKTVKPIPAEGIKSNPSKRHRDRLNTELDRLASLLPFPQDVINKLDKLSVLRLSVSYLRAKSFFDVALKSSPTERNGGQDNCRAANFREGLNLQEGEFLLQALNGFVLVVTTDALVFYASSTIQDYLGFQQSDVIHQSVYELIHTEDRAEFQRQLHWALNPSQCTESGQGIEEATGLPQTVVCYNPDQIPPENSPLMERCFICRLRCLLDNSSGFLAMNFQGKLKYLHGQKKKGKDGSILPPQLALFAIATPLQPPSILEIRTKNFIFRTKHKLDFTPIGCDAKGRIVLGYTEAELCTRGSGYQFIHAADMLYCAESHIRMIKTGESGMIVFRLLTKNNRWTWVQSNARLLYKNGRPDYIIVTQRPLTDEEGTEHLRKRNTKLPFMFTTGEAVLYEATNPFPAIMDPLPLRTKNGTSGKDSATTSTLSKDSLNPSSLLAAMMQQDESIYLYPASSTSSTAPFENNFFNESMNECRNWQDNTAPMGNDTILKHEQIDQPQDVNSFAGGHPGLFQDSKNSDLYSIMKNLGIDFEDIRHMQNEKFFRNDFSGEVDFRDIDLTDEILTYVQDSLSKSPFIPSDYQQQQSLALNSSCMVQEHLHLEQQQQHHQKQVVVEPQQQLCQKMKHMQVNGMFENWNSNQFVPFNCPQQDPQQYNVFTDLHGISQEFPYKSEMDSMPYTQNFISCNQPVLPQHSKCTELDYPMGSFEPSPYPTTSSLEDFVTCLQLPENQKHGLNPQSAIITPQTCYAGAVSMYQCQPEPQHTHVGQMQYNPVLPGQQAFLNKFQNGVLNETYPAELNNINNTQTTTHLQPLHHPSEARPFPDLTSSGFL

This experiment has as its target Aryl hydrocarbon receptor (Homo sapiens) (UniProt P35869). As to the kind of experiment: AHR activators, primary screen, cell-based, luminescence, luciferase reporter, human (AID 2796).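 Further: 0% = vehicle wells and 100% = reference agonist.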 To be noted: AHR-responsive luciferase reporter cells, at 5 µM, active compounds read high. A general note: In a reporter assay the amount or activity of a reporter protein is the signal.
Take `Cc1ccc(NC2CCCN(C(=O)CCc3cn[nH]c3)C2)cc1C` (stereo not drawn): the activation is 11.1% (inactive). As for `COc1ccc(CNC(=O)CN(c2ccc(OC)c(Cl)c2)S(=O)(=O)c2ccc(C)cc2)cc1`, the activation was 4.87% (inactive). For the compound `O=C(Nc1cc(S(=O)(=O)Nc2ccc(Cl)cc2)ccc1O)c1ccc(F)cc1F`, the activation is 111% (active). The result for `COc1cc(OC)cc(C(=O)NCCCn2ccnc2)c1` reads 32.8% (inactive); that for `C/C(=N\Nc1ncc(Cl)cc1Cl)c1cccs1`, 1.11% (inactive); that for `CCNC(=O)c1cccc(NC(=O)C2CC(=O)N(CCc3ccccc3)C2)c1` (stereo not drawn), 2.07% (inactive). Take `COc1ccccc1CNC(=O)c1ccc(CS(=O)(=O)c2ccccc2)o1`: the activation is -0.56% (inactive). The result for `CSc1ncnc2sc(C)c(C)c12` reads 1.25% (inactive); that for `CC(C)NC(=S)Nc1cccc2cnccc12`, 15% (inactive). For `O=c1oc2c(Cl)cc(Cl)cc2cc1-c1nnc(Nc2ccccc2F)s1`, the activation is 10.5% (inactive).

In the case of `O=C(CCNS(=O)(=O)c1ccc(Br)cc1)NCC1CCCO1` (stereo not drawn), the activation is 0.8% (inactive). Turning to `CC(C)(C)OC(=O)C[C@@H]1C/C=C\C[C@@H](CC(=O)N(CCO)Cc2ccccc2)C(=O)N[C@H](Cc2ccccc2)COC1=O`, the activation was 2.29% (inactive). For `CS(=O)(=O)c1ccc2nc(NC(=O)c3ccc(Cl)nc3)sc2c1`, the activation was -5.2% (inactive). On to `O=C(Nc1cc(C(F)(F)F)ccc1Cl)C(=O)N1CCCCC1`, for which the activation is 4.43% (inactive).

As to `O=C(C[n+]1cc(Br)cc2ccccc21)c1ccc(F)cc1`, the activation is 58.6% (active). As to `Cc1ncn2cc(-c3ccc(Cl)cc3Cl)[nH]c(=O)c12`, the activation is 56.5% (active). With `FC(F)(F)c1cnc(Oc2ccccc2-c2nnc(-c3ccc(Cl)cc3)o2)c(Cl)c1`, the activation is 1.03% (inactive).

For `CC1CN(c2nc(-c3ccccc3)nnc2-c2ccccc2)CC(C)O1` (stereo not drawn), the activation is 10.3% (inactive). Consider `Cc1cc(C)n(CC(O)COc2ccc(C(C)(C)C)cc2)n1` (stereo not drawn), for which the activation is 1.06% (inactive).

As for `COCC(=O)Nc1c(C(=O)N2CCCC2)oc2ccccc12`, the activation was 74.5% (active). To `O=C(Nc1ccc(S(=O)(=O)Nc2ccccn2)cc1)c1ccccc1` belongs -0.84% (inactive); to `COc1cccc(NC(=O)NCCN2CCCCC2)c1`, 2.06% (inactive); to `COc1ccc2ccccc2c1CNCc1ccccn1`, 18.4% (inactive). Turning to `Clc1ccc(CSc2nnc([C@@H]3CCCN3)o2)cc1`, the activation was 0.21% (inactive). In the case of `C=CCNC(=S)NNC(=O)c1cc(Cl)ccc1OC`, the activation was 52.7% (active). In the case of `CNC(=S)NNC(=O)c1oc2nc(-c3ccccc3)cc(-c3ccco3)c2c1N`, the activation was 15.9% (inactive). As to `C=CCN(C(=O)c1cc(C)cc(C)c1)C1(C(=O)Nc2ccccc2)CCN(C(C)C)CC1`, the activation was 5.4% (inactive). With `Cc1ccc(-c2nnc(-n3nnc4ccccc43)c3ccccc23)cc1`, the activation is 1.43% (inactive). To `O=C(NC1CCCC1)C(=O)c1c[nH]c2ccccc12` belongs -1.15% (inactive). In the case of `CC(=O)Nc1ccc(S(=O)(=O)NC(C)C(=O)OCCOc2ccc(F)cc2)cc1` (stereo not drawn), the activation was -0.37% (inactive). Regarding `C[C@@H](Nc1nc(-c2ccccc2)nc2c1oc1ccccc12)C(=O)O`, the activation was 16.4% (inactive). Regarding `CCCn1c(=O)c(C(=O)Nc2cc(C)ccn2)c(O)c2ccccc21`, the activation was 7.05% (inactive). `CCC(C)(C)NC(=O)/C=C/c1cc(OC)c(OC)c(S(=O)(=O)N2CCc3ccccc32)c1`: the activation is 5.39% (inactive).

For the compound `CCOc1ccc(S(=O)(=O)Nc2nc3cc(OC)ccc3s2)cc1`, the activation is -1.36% (inactive). As for `COc1ccccc1NC(=O)CCCc1c[nH]c2ccccc12`, the activation is 6.67% (inactive). For `COc1cc2ccccc2cc1C(=O)N1CCOCC1`, the activation is 0.61% (inactive). Regarding `Cn1nc(C(F)(F)F)c2cc(C(=O)N3CCOCC3)sc21`, the activation is -0.43% (inactive). For the compound `CCOc1ccc(OCC)c(NC(=O)CN(C)S(=O)(=O)c2cccc3nsnc23)c1`, the activation was 53.7% (active). Consider `Cc1ccc(C(=O)N/C(=C\c2cccs2)C(=O)NCCc2ccccn2)cc1C`, for which the activation is 0.25% (inactive). `CCCCNC(=O)Nc1c(C)cc(SC#N)cc1C`: the activation is 3.18% (inactive). `CC(=O)N[C@H]1[C@H]([C@H](O)[C@H](O)CO)OC(C(=O)O)=C[C@@H]1O`: the activation is 0.57% (inactive). As for `CCN(CC(=O)Nc1ccc2c(c1)OCO2)S(=O)(=O)c1ccccc1`, the activation is 28.8% (inactive). For the compound `CC(C)CNc1ncnc2c1cnn2Cc1ccc(Cl)cc1`, the activation is 0% (inactive). For the compound `COc1cccc2sc(NNC(=O)c3nc4ccccc4s3)nc12`, the activation was 86.3% (active). Regarding `Cc1ccc(S(=O)(=O)c2nc(NCCCn3ccnc3)sc2Cl)cc1`, the activation is 9.5% (inactive).

`O=C(C[C@@H]1C/C=C\CCC(=O)OC[C@@H]2CCCN2C1=O)NCCO`: the activation was 2.28% (inactive). Consider `CCN1/C(=C/C(=S)Nc2ccccc2)Sc2ccccc21`, for which the activation was 60.2% (active).

With `COc1ccccc1NC(=O)Nc1nnc(Cc2ccc(F)cc2)s1`, the activation is 59.8% (active). Take `CCc1ccc(CNC(=O)C2CCN(c3nnc(C)c4c(C)n(-c5ccc(C)cc5)nc34)CC2)cc1`: the activation is 1.85% (inactive). `O=C(COC(=O)c1cc(=O)[nH]c2ccccc12)Nc1nc(-c2cccc(Br)c2)cs1`: the activation was 5% (inactive). Turning to `O=C(CC1Nc2ccccc2NC1=O)Nc1ccccc1NC(=O)CC1Nc2ccccc2NC1=O` (stereo not drawn), the activation is 47.5% (active). In the case of `CCN(CC)CCN(C(=O)c1ccc(N2C(=O)CCC2=O)cc1)c1nc2cc3c(cc2s1)OCO3`, the activation is 6.01% (inactive).

Regarding `CSc1ncccc1C(=O)Nc1cccc(S(=O)(=O)N2CCOCC2)c1`, the activation is -0.18% (inactive). As for `CCc1nc(C)cn1S(=O)(=O)c1cc([N+](=O)[O-])ccc1Cl`, the activation is -0.55% (inactive). To `COc1cc2ccccc2cc1C(=O)Nc1ccncc1` belongs 5.1% (inactive).

On to `O=C(Nc1ccc(C(=O)O)cc1)/C(=C\c1ccccc1)NC(=O)c1ccc(Br)cc1`, for which the activation is -2.04% (inactive). In the case of `N#CCSc1nc2ccc(N3CCOCC3)cc2c(=O)n1CCc1ccccc1`, the activation was 1.4% (inactive). The result for `CCOc1cc(/C=N/NC(=O)c2cc(-c3ccccc3)nc3ccccc23)ccc1O` reads 16.1% (inactive). To `CCCCCCC(=O)Nc1nc(C)c(-c2csc(Nc3cccc(OC)c3)n2)s1` belongs 34.4% (inactive); to `O=C(CN1CCN(c2ccc(Cl)cc2)CC1)c1ccccc1`, 73.2% (active); to `CC(=O)N[C@@H](C)C(=O)N1CCC(n2nccc2NC(=O)CCCc2ccccc2)CC1`, 1.83% (inactive). With `O=C1Nc2ccccc2/C1=C/c1ccnc2ccccc12`, the activation was 8.16% (inactive). Consider `CSc1nc2sc3c(c2c(=O)[nH]1)CCc1ccccc1-3`, for which the activation was 74% (active).
